This is an account of results in PubChem BioAssay AID1645860 (Buhrlage Lab, Dana-Farber Cancer Institute and Novartis …, 2021).

In general, inhibition refers to the drop in the measured response relative to a control, in per cent.

About 2,500 (5.3%) of roughly 47,000 compounds were called active. Cut-off read from the data, not from the text of the source: active = inhibition above about 30%; inactive = the rest. Many of the other results were omitted from the sample, so actives are more common in it than they were.

Ubiquitin carboxyl-terminal hydrolase 30 (Homo sapiens), sequence (Q70CQ3 whole entry, looked up): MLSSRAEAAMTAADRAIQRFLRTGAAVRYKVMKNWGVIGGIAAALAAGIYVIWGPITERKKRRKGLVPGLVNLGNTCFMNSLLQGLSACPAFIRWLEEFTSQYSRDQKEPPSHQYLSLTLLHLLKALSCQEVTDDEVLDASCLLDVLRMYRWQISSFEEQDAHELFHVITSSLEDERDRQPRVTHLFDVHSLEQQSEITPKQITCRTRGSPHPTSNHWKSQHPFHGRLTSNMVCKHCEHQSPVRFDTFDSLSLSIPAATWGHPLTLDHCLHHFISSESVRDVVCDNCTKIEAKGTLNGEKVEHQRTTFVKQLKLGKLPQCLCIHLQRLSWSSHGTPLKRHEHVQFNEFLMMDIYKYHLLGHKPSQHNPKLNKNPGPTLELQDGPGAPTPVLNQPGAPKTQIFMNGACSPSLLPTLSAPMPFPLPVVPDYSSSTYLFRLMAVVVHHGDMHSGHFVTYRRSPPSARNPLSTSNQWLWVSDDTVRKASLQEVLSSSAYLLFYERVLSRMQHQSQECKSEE

The assay concerns the target Ubiquitin carboxyl-terminal hydrolase 30 (Homo sapiens) (UniProt Q70CQ3). Put plainly: blocks human USP30 ubiquitin-rhodamine cleavage (AID 1645860). As to conditions: purified USP30, Ub-rhodamine cleavage fluorescence; at 25 µM; stronger effect = higher value.
For the molecule `C[C@]12C(=O)N(C3CC3)CC(=O)N1CC(c1ccccc1Cl)c1c2[nH]c2ccccc12` (stereo not given in full), the inhibition was 21.3% (inactive).

On to `CC(C)(C)C(=O)Cn1c(=O)n(Cc2ccco2)c(=O)c2ccccc21`, for which the inhibition is 1.71% (inactive). Consider `O=C(Cn1cc(S(=O)(=O)Cc2ccccc2F)c2ccccc21)N1CCCCCC1`, for which the inhibition was 3.16% (inactive).

As for `Cc1ccc(NC(=O)CCC(=O)N(c2ccccc2)c2ccccc2)cc1Cl`, the inhibition is 17.2% (inactive). The same measure for `O=C(NCCc1ccccc1)c1cc2c(s1)CS(=O)(=O)C2`: -21.6% (inactive). The same measure for `Cc1ccc(C(=O)Nc2nccnc2C(=O)NCc2ccc3c(c2)OCO3)cc1`: -13.1% (inactive); for `Cc1ccccc1CC(=O)Nc1ccc(-n2ccnc2C)nc1`: -47.4% (inactive); for `O=C(COC(=O)c1ccc2[nH]c3c(c2c1)CCCC3)Nc1ccc(N2CCOCC2)cc1`: -55.7% (inactive).

Regarding `O=S(=O)(Nc1ccccc1Cc1ccccc1)c1ccccc1F`, the inhibition was 16.2% (inactive). Regarding `CC(C)C(=O)Nc1nc2cc(NS(=O)(=O)c3ccccc3)ccc2s1`, the inhibition is 36.4% (active). To `CNc1cc(C)nc(C2CN(C(=O)c3ccnn3C(C)C)CCO2)c1` (stereo not given) belongs 15.8% (inactive); to `Cc1nc2cc(C(=O)NCc3ccccn3)ccc2n1-c1cccc(F)c1`, 0.251% (inactive).

For `Cc1nc(-c2cnccn2)n(CC(=O)Nc2ccc(F)cc2)c(=O)c1C`, the inhibition is 2.83% (inactive).

Consider `O=C(Cn1c(=O)n(Cc2ccc3c(c2)OCO3)c(=O)c2ccccc21)NCc1ccco1`, for which the inhibition was 33% (active). Turning to `O=C(Nc1nnc(-c2cccc([N+](=O)[O-])c2)o1)C1CCN(S(=O)(=O)c2ccc3c(c2)CCC3)CC1`, the inhibition is 40.6% (active). The same measure for `COCCSc1ccc(-c2cccnc2)nn1`: 1.49% (inactive).

As to `C=C1C(=O)O[C@H]2C=C(C)C=C[C@@]3(C)CC[C@@]1(O)[C@H]23`, the inhibition is 7.94% (inactive). In the case of `Cc1oc(-c2ccccc2)nc1C(=O)N(C)Cc1cccc(Cl)c1Cl`, the inhibition was -7.53% (inactive). As to `CCOc1ccccc1-c1nc(-c2nnn(Cc3ccccc3)c2C)no1`, the inhibition was 51.6% (active). `CCCCS(=O)(=O)N1C[C@H]2CC[C@@]3(N=C(C)N(CC4CC4)C3=O)[C@H]2C1`: the inhibition was 12.5% (inactive).

Take `CC(=O)C[n+]1cc(-c2ccc(C)cc2)n2c1CCC2`: the inhibition was 5.82% (inactive). The same measure for `Cc1cc2n(n1)CCCN2C(=O)CCC(=O)Nc1ccc(F)cc1F`: -24.2% (inactive); for `O=C(Nc1ccc(N2CCN(c3ccccc3)C2=O)nc1)c1ccc2c(c1)OCO2`: -9.55% (inactive). The same measure for `O=C(Cn1c(-c2nc(-c3ccc(F)cc3)no2)cccc1=O)N1CCCC1`: 11.4% (inactive); for `CCCCN(c1ccccc1)S(=O)(=O)c1cccc(C(=O)OCC(=O)NCc2ccc3c(c2)OCO3)c1`: 47.1% (active). In the case of `COc1ccc(-c2nn(-c3ccccc3)cc2C(=O)N2CCCCC2)cc1`, the inhibition was -1.66% (inactive). The same measure for `CCN(CC)c1ccc(C2C3=C(CC(C)(C)CC3=O)Nc3ccccc3N2C(=O)Cc2ccccc2)cc1` (stereo not given): -64.2% (inactive); for `O=C(Cn1cnc2c(sc3ccccc32)c1=O)Nc1ccc2c(c1)OCCO2`: -498% (inactive). As to `COC(=O)c1cc(NC(=O)c2cccnc2)ccc1N1CCOCC1`, the inhibition is -17.6% (inactive).

Regarding `COc1ccccc1Nc1nc(-c2cnc(N3CCCC3)nc2C)cc(=O)[nH]1`, the inhibition is 23.2% (inactive).

For `O=C(c1ccc(N2CCCC2)nn1)N1CCN(c2ccccn2)CC1`, the inhibition was 3.65% (inactive). As to `COc1ccc(CNC(=O)c2ccccc2-c2ncc(-c3ccccc3)o2)cc1`, the inhibition was -5.92% (inactive).

Take `Cc1ccccc1CNS(=O)(=O)c1c[nH]c2ncccc12`: the inhibition is -1.83% (inactive). The same measure for `Cc1ccc(CNC(=O)c2cc(=O)nc3sc(N4CCCC(C)C4)nn23)cc1` (stereo not given): 30.1% (active); for `COc1cc(OC)cc(C(=O)Nc2cccc(CCc3nc4ccc(C)cc4[nH]3)c2)c1`: 26% (inactive); for `O=C(NCC(c1ccco1)N1CCCCC1)c1ccccc1Cl` (stereo not given): -6.05% (inactive).

In the case of `O=C(Cn1cc(S(=O)(=O)Cc2ccccc2Cl)c2ccccc21)N1CCCCCC1`, the inhibition was -0.265% (inactive).

Take `CCc1nc(SCC(=O)Nc2cccc3ccccc23)c2oc3ccccc3c2n1`: the inhibition was 47.2% (active). To `CC(C)c1nc2oc3c(N4CCN(CCO)CC4)ncnc3c2c2c1CCC2` belongs 18.4% (inactive). The same measure for `CCOc1ccc2nc(NC(=O)CN3CCC(C(N)=O)CC3)sc2c1`: -1.04% (inactive); for `COc1cccc(C(=O)Nc2nccn(-c3cccc(F)c3)c2=O)c1`: 0.051% (inactive); for `CC(C)Cc1cc(C(=O)N2CCOC(c3nccnc3N)C2)n(C)n1` (stereo not given): 10.1% (inactive). The same measure for `CCOc1ccccc1NC(=O)Nc1cc(-c2nc3ccccc3o2)ccc1OC`: 58.5% (active); for `COc1ccc(C(CNC(=O)c2oc3ccccc3c2C)N2CCOCC2)cc1` (stereo not given): 0.732% (inactive); for `CC(=O)Nc1cccc(NC(=O)CSc2cn(CC(=O)N3CCC(C)CC3)c3ccccc23)c1`: -1.08% (inactive). `CC(C)(C)CC(=O)N1CCN(c2ccc(N3CCCC3)nn2)CC1`: the inhibition is -15.1% (inactive).

For the molecule `O=C(CCN1C(=O)c2cccnc2Sc2ccccc21)Nc1cc(F)ccc1F`, the inhibition is 14.9% (inactive). The same measure for `CC(C)c1noc2ncc(-c3nnc(C4CC4)o3)cc12`: -9.16% (inactive); for `Cc1ccc(C)c(N2CCN(c3nc4ccc(Cl)cc4nc3-n3nc(C)cc3C)CC2)c1`: -8.16% (inactive); for `CCN(CC)S(=O)(=O)c1ccc(C(=O)Nc2sc(C)c(C)c2C(N)=O)cc1`: 36.2% (active). Take `CCc1ccc(-n2c(=O)c3ccccc3n(CC(=O)NCCC3=CCCCC3)c2=O)cc1`: the inhibition is 41% (active). Take `Cc1ccc2c(=O)cc(CN(C)Cc3ccc(F)cc3)[nH]c2c1C`: the inhibition is -7.81% (inactive). Take `Cc1cc(C)c(S(=O)(=O)Nc2ccc(Cn3cncn3)cc2)cc1C`: the inhibition is -29.3% (inactive).

With `O=C1COc2ccccc2N1Cc1noc(-c2ccccc2)n1`, the inhibition was 11.5% (inactive).

Consider `COc1ccc(NC(=O)c2sc(N3CCOCC3)nc2-c2ccccc2)c(OC)c1`, for which the inhibition was 48.1% (active). On to `O=C(CCCOc1ccc(F)cc1F)N1CCC(c2[nH]nc3nccnc23)CC1`, for which the inhibition was -12.7% (inactive). As to `O=C1CNC(=O)N1CC(O)Cn1c2ccc(Br)cc2c2cc(Br)ccc21` (stereo not given), the inhibition was 6.98% (inactive). As for `Fc1ccccc1CNc1nnc(-c2nnc(C3CC3)o2)c2ccccc12`, the inhibition was 23.3% (inactive). To `O=C(Nc1cnc(N2CCCC2)nc1)c1ccco1` belongs -2.69% (inactive); to `O=c1c2ccccc2c(-c2nc(-c3ccncc3)no2)cn1-c1ccc(F)cc1`, 44.8% (active); to `COc1cccc(C2C(C(=O)Nc3ccccc3C)=C(C)Nc3ncnn32)c1OCc1ccccc1` (stereo not given), -8.1% (inactive). In the case of `CN1CCN(S(=O)(=O)c2cccc(C(=O)Nc3cccc(S(N)(=O)=O)c3)c2)CC1`, the inhibition was 7.83% (inactive).

For the molecule `Cc1cc(C)n(-c2ccc(C(=O)NCC(c3ccccc3)c3c[nH]c4ccccc34)cc2)n1` (stereo not given), the inhibition was -19.5% (inactive). For `Cc1c(OCc2ccccc2)noc1C1CCN(CC(N)=O)CC1`, the inhibition was 6.2% (inactive). The same measure for `CCC(C(=O)Nc1ccc(-c2cn3cccnc3n2)cc1)c1ccccc1` (stereo not given): -89.6% (inactive); for `COc1cccc(C(=O)N[C@@H]2C[C@@H](Oc3ccccc3)[C@H](O)[C@H]2O)c1`: 26.7% (inactive).

On to `CCN1CCC2(CC1)OC(=O)C(C)=C2C(=O)NCc1ccccc1OC`, for which the inhibition was 3.07% (inactive). For the molecule `Cc1cnc(NC(=O)Cn2cnc3c2c(=O)n(C)c(=O)n3C)s1`, the inhibition is 30.8% (active). The same measure for `CCc1nc(SCC(=O)Nc2cc(Cl)ccc2Cl)c2oc3ccccc3c2n1`: 20% (inactive); for `COCc1ccc(C(=O)N2CCC3(CC2)CNC(=O)c2ccccc2O3)cc1`: 14.1% (inactive); for `Cc1cccc(CC(=O)Nc2c(C)nc3ccccn3c2=O)c1`: 7.29% (inactive). To `O=C(COc1ccccc1Cl)NCC(c1ccco1)N1CCOCC1` (stereo not given) belongs -52.2% (inactive); to `COc1cccc(N2CCN(C(=O)Nc3ccc4c(c3)NC(=O)CO4)CC2)c1`, 69.6% (active); to `CC1(C)Cc2c(c(-c3ccco3)nc3sc4c(SCCCc5ccccc5)ncnc4c23)CO1`, 11.9% (inactive). To `c1ccc(-c2nccc(-c3ccc(-n4cncn4)cc3)n2)nc1` belongs 23.2% (inactive); to `CC(=O)N1CCn2c(nnc2C2CCCN2)C1` (stereo not given), 12.2% (inactive); to `COC(=O)COc1cccc2c(=O)n(CC(=O)N3CCc4ccccc43)ccc12`, 37% (active).

Turning to `CCNC(=O)c1ccc2c(c1)nc1n2CCN(CC2CCCO2)C1` (stereo not given), the inhibition is -93.9% (inactive).

Consider `Cc1nn(-c2ccc(F)cc2)c2c1C(C(=O)c1cc3ccccc3o1)CC(=O)N2` (stereo not given), for which the inhibition is -18.2% (inactive). Consider `Cc1cccc(NC(=O)Nc2ccc3c(c2)N(S(=O)(=O)c2ccccc2)CC3)c1C`, for which the inhibition was 30.5% (active). The same measure for `CCOc1ccc2[nH]c3c(=O)n(Cc4cccnc4)cnc3c2c1`: 22% (inactive); for `CC(C)Cc1cc(-c2nn3c(-c4ccccc4Cl)nnc3s2)n[nH]1`: 40.6% (active); for `Cc1ccc(CC(=O)N2CCN(C(=O)c3cc(-c4ccccn4)n[nH]3)CC2)cc1`: 4.03% (inactive). As for `COCCNc1nn2c(-c3ccc4ccccc4c3)cnc2s1`, the inhibition is 30.2% (active). The same measure for `COc1cccc(CNC(=O)C2(C)Oc3cccnc3N(C)C2=O)c1` (stereo not given): -5.25% (inactive); for `CC(=O)Nc1onc(C)c1-c1ccc(C)c(S(=O)(=O)Nc2ccccc2)c1`: -17.6% (inactive); for `Cc1ccc(F)c2c(=O)c3c([nH]c12)CCN(CC(=O)Nc1cccc(C#N)c1)C3`: -178% (inactive). As for `Cc1nc(Nc2ccc(NC(=O)c3ccco3)cc2)cc(N2CCCCC2)n1`, the inhibition is -38.5% (inactive). As for `CC(C)c1ccc(C(=O)N2CCN(c3cnn4cnnc4c3)CC2)cc1`, the inhibition is -7.33% (inactive). For `CCOc1ccccc1N1CCN(C(=O)c2snc(-c3ccncc3)c2N)CC1`, the inhibition is 1.69% (inactive). On to `CC(C)Cc1nc2sc3c(NCc4ccco4)ncnc3c2c2c1CCC2`, for which the inhibition is -21.1% (inactive).

For the molecule `Cc1cccc(NC(=O)c2csc(-c3cn(C)c4ncccc34)n2)c1`, the inhibition was -7.75% (inactive). Turning to `O=C(NCCc1ccccc1)c1ccc2c(=O)n(Cc3ccco3)c(=O)n(Cc3cccc([N+](=O)[O-])c3)c2c1`, the inhibition is 66.4% (active). To `CN(CC(=O)Nc1ccc(F)cc1Cl)Cc1ccc2c(c1)OCO2` belongs -9.47% (inactive); to `CCOC(=O)C1CCCN(c2cc3n(c(=O)n2)CCc2cc(OC)c(OC)cc2-3)C1` (stereo not given), -59.6% (inactive).
